# Results as given in PubChem BioAssay (EPA / NIEHS).
# Results filed as inconclusive are left out. Calls of active or inactive are those of the source. How the source made its calls: active means hit-call score of the fitted dose curve at least 0.9, where 1 is the maximum; inconclusive means response in the unintended direction; inactive means score below 0.9.
# What was measured:
# [1] = target: rat Neurokinin-3 Receptor (NK3), Tacr3 (gene 24808) (UniProt P16177); assay: NVS_GPCR_rNK3: NovaScreen (NVS) G Protein-Coupled Receptor Assay for rat Neurokinin-3 Receptor (NK3) (AID 2283310)
# In short: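 Filter-based radioligand displacement on rat cortex membrane preparations, read by scintillation 2 h post-dose. Chemicals first tested in duplicate at 25 uM; actives followed up in concentration series with a 50 uM maximum.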
# [2] = target: rat Opioid Receptor, Non-selective Sodium (Na+) Binding, Oprm1 (gene 25601) (UniProt P33535); assay: NVS_GPCR_rOpiate_NonSelectiveNa: NovaScreen (NVS) G Protein-Coupled Receptor Assay for rat Opioid Receptor, Non-selective Sodium (Na+) Binding (AID 2283311)
# In short: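 Filtration radioligand binding on rat forebrain membrane preparations, read 1.5 h after dosing. Single-concentration 25 µM primary screen in duplicate, followed by singleton concentration series to 50 µM max for actives; DMSO baseline.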
# [3] = target: rat Neurokinin-1 Receptor (NK1), Tacr1 (gene 24807) (UniProt P14600); assay: NVS_GPCR_rNK1: NovaScreen (NVS) G Protein-Coupled Receptor Assay for rat Neurokinin-1 Receptor (NK1) (AID 2283309)
# In short: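 Competitive radioligand binding to NK1 in rat submaxillary membranes, 1 h incubation, filtration and scintillation read-out. Compounds first screened at 25 uM in duplicate, then concentration-response for actives; signal loss relative to DMSO.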
# [4] = target: human Opioid Receptor Mu (Opiate Mu), OPRM1 (gene 4988) (UniProt P35372); assay: NVS_GPCR_hOpiate_mu: NovaScreen (NVS) G Protein-Coupled Receptor Assay for human Opioid Receptor Mu (Opiate Mu) (AID 2283290);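 further: hits lower bound tracer signal versus DMSO meaning displacement of the ligand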
# In short: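 CHO-derived receptor protein, cell-free; radioligand displacement, filtration + scintillation counting, read at 2.5 h. DMSO = negative control/baseline. Primary: 25 uM single conc, duplicate; secondary: concentration series.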
# [5] = target: rat Corticotropin Releasing Factor Receptor (CRF), Crhr1 (gene 58959) (UniProt P35353); assay: NVS_GPCR_rCRF: NovaScreen (NVS) G Protein-Coupled Receptor Assay for rat Corticotropin Releasing Factor Receptor (CRF) (AID 2283300)
# In short: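 Single-concentration (25 uM, duplicate) radioligand binding on rat cortical membrane preparations, counted by scintillation after 2 h. Activity scored as signal loss relative to DMSO negative control.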
# [6] = target: Adra2b (gene 24174) (UniProt P19328); assay: NVS_GPCR_rmAdra2B: NovaScreen (NVS) G Protein-Coupled Receptor Assay for hybird cells Adrenergic, Alpha 2B Receptor (Adra2B) (AID 2283306)
# In short: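 Compounds screened first at 25 uM in duplicate, with actives followed up in concentration-response; specific radioligand displacement from hybrid neuroglioma/blastoma cell membrane preparations measured by filter scintillation counting after 1 h, normalized to DMSO.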
# [7] = target: rat Serotonin, 5-Hydroxytryptamine Receptor (5HT), Non-Selective Binding, Htr1a (gene 24473) (UniProt P19327); assay: NVS_GPCR_r5HT_NonSelective: NovaScreen (NVS) G Protein-Coupled Receptor Assay for rat Serotonin, 5-Hydroxytryptamine Receptor (5HT), Non-Selective Binding (AID 2283295)
# In short: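 Rat cortex membrane preparation incubated 1 h with radioligand and test chemical; bound radioactivity counted after filtration. Screening began in duplicate at 25 uM with concentration-series follow-up; fitting relative to DMSO.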
# [8] = target: rat Adrenergic Receptor, Alpha 2 (Adra2), Non-selective Binding, Adra2a (gene 25083) (UniProt P22909); assay: NVS_GPCR_rAdra2_NonSelective: NovaScreen (NVS) G Protein-Coupled Receptor Assay for rat Adrenergic Receptor, Alpha 2 (Adra2), Non-selective Binding (AID 2283299)
# In short: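 Filter-based scintillation counting of radioligand binding to rat cortical membrane receptors, measured 1.25 hours post-dosing; loss of signal versus DMSO indicates displacement. Initial single-concentration duplicate at 25 uM, then concentration series.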
# [9] = tested on: guinea pig Atrionatriuretic Peptide Receptor A (ANPA), gene 100135578; assay: NVS_GPCR_gANPA: NovaScreen (NVS) G Protein-Coupled Receptor Assay for guinea pig Atrionatriuretic Peptide Receptor A (ANPA) (AID 2283291)
# In short: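 Displacement of specific radioligand from guinea pig cerebellum membranes was read by scintillation after 1 h. A duplicate single-point screen at 25 uM was followed by a concentration series up to 50 uM, analysed relative to DMSO.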
# [10] = target: rat Adrenergic, Alpha 1A Receptor (Adra1A), Adra1a (gene 29412) (UniProt P43140); assay: NVS_GPCR_rAdra1A: NovaScreen (NVS) G Protein-Coupled Receptor Assay for rat Adrenergic, Alpha 1A Receptor (Adra1A) (AID 2283296)
# In short: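 Filter radiodetection after 1 h competitive binding on CEC-pretreated rat cortical membranes. Duplicate single-point screening at 25 uM; active chemicals retested across concentration series.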
# [11] = target: rat Histamine Receptor (H3), Hrh3 (gene 85268) (UniProt Q9QYN8); assay: NVS_GPCR_rH3: NovaScreen (NVS) G Protein-Coupled Receptor Assay for rat Histamine Receptor (H3) (AID 2283303)
# In short: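 Filter-binding radioligand competition on rat forebrain membranes, 1 h incubation; compounds screened at 25 µM in duplicate and followed in concentration series to 50 µM, loss of bound signal vs DMSO.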
# [12] = target: rat Adrenergic, Alpha 1, Non-selective Receptor (Adra1), Adra1a (gene 29412) (UniProt P43140); assay: NVS_GPCR_rAdra1_NonSelective: NovaScreen (NVS) G Protein-Coupled Receptor Assay for rat Adrenergic, Alpha 1, Non-selective Receptor (Adra1) (AID 2283289)
# In short: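 Chemicals first screened in duplicate at 25 uM, then actives tested in concentration series up to 50 uM. Binding measured as displacement of radioligand from rat forebrain membrane receptors, 1 h, filtration with scintillation readout; DMSO baseline.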
# [13] = tested on: rat Adrenergic, Alpha 1B Receptor (Adra1B), gene 24173; assay: NVS_GPCR_rAdra1B: NovaScreen (NVS) G Protein-Coupled Receptor Assay for rat Adrenergic, Alpha 1B Receptor (Adra1B) (AID 2283297)
# In short: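 Filter-binding radioligand competition on membranes from rat liver, read after 1 h by scintillation counting. Single-concentration duplicate screen at 25 uM, followed by concentration-response on actives, normalised to DMSO.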
# [14] = target: rat Adrenergic Receptor, Beta (Adrb), Non-selective Binding, Adrb1 (gene 24925) (UniProt P18090); assay: NVS_GPCR_rAdrb_NonSelective: NovaScreen (NVS) G Protein-Coupled Receptor Assay for rat Adrenergic Receptor, Beta (Adrb), Non-selective Binding (AID 2283298)
# In short: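 Rat cortical membranes incubated 1 h with beta-adrenergic radioligand and test chemical; bound ligand measured by filtration and scintillation counting. Screen at 25 uM duplicate, then concentration series with 50 uM maximum; loss of signal versus DMSO.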
# [15] = target: rat Gamma-Aminobutyric Acid Type B Receptor (GABBR), Gabbr1 (gene 81657) (UniProt Q9Z0U4); assay: NVS_GPCR_rGABBR: NovaScreen (NVS) G Protein-Coupled Receptor Assay for rat Gamma-Aminobutyric Acid Type B Receptor (GABBR) (AID 2283301)
# In short: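 Rat cortical membrane preparation, competitive radioligand binding for 1 h with filtration and scintillation readout. Actives from duplicate single-point 25 uM screening proceeded to concentration series with 50 uM top concentration.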
# [16] = target: guinea pig Bradykinin Receptor B2 (BK2), BDKRB2 (gene 100135486) (UniProt O70526); assay: NVS_GPCR_gBK2: NovaScreen (NVS) G Protein-Coupled Receptor Assay for guinea pig Bradykinin Receptor B2 (BK2) (AID 2283292)
# In short: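 Guinea pig ileum membrane preparation incubated 1 h with radioligand and test chemical; bound counts measured after filtration. Primary duplicate screening at 25 uM, then singleton concentration series with a 50 uM top dose; DMSO as baseline.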
# [17] = target: guinea pig Serotonin, 5-Hydroxytryptamine Receptor 4 (5HT4), HTR4 (gene 100135548) (UniProt O70528); assay: NVS_GPCR_g5HT4: NovaScreen (NVS) G Protein-Coupled Receptor Assay for guinea pig Serotonin, 5-Hydroxytryptamine Receptor 4 (5HT4) (AID 2283294)
# In short: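 Compounds first screened in duplicate at 25 uM, actives followed up in concentration series. Binding measured as displacement of specific radioligand from guinea pig striatal membranes, 1 h, filter-based scintillation read-out versus DMSO baseline.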
# [18] = target: rat Neurotensin Receptor (NTS), Ntsr1 (gene 366274) (UniProt P20789); assay: NVS_GPCR_rNTS: NovaScreen (NVS) G Protein-Coupled Receptor Assay for rat Neurotensin Receptor (NTS) (AID 2283308)
# In short: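 Single-point duplicates at 25 uM, then concentration series to 50 uM max for hits, measured radioligand displacement on rat forebrain membrane preparations. Bound label counted by filtration scintillation at 1 h; signal loss relative to DMSO fitted.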
# [19] = target: rat Glutamate Metabotropic Receptor 5 (MGluR5), Grm5 (gene 24418) (UniProt P31424); assay: NVS_GPCR_rmMGluR5: NovaScreen (NVS) G Protein-Coupled Receptor Assay for rat Glutamate Metabotropic Receptor 5 (MGluR5) (AID 2283307)
# In short: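 Compounds first screened in duplicate at 25 uM, then in concentration series up to 50 uM if over threshold. Radioligand displacement on rat whole-brain membranes, filtration and scintillation counting after 1.5 h; binding loss relative to DMSO.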
# [20] = target: Metabotropic glutamate receptor 1 (Rattus norvegicus) (UniProt P23385); assay: NVS_GPCR_rmMGluR1: NovaScreen (NVS) G Protein-Coupled Receptor Assay for rat Glutamate Metabotropic Receptor 1 (MGluR1) (AID 2283305)
# In short: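 Binding to native receptor from rat cerebellum extract, measured as displacement of a radioligand (scintillation counting, filter separation) after 1 hour. Compounds tested at 25 uM in duplicate, then titrated to a 50 uM maximum.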
# rat Adrenergic, Alpha 1, Non-selective Receptor (Adra1), Adra1a (gene 29412), sequence (P43140 whole entry, looked up): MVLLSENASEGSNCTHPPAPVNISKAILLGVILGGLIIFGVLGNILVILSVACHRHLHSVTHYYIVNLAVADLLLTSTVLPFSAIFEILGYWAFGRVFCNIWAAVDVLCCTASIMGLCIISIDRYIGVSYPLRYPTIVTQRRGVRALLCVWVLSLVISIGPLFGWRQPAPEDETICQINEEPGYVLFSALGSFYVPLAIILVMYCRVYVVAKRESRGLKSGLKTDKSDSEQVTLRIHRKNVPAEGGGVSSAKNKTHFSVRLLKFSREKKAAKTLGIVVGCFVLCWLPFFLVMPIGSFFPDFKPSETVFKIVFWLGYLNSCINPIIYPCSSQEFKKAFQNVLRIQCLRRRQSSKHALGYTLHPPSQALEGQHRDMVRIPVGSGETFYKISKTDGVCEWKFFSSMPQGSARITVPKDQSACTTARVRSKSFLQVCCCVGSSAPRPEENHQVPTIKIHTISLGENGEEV
# rat Adrenergic, Alpha 1A Receptor (Adra1A), Adra1a (gene 29412), sequence (P43140 whole entry, looked up): as above
# rat Adrenergic Receptor, Alpha 2 (Adra2), Non-selective Binding, Adra2a (gene 25083), sequence (P22909 whole entry, looked up): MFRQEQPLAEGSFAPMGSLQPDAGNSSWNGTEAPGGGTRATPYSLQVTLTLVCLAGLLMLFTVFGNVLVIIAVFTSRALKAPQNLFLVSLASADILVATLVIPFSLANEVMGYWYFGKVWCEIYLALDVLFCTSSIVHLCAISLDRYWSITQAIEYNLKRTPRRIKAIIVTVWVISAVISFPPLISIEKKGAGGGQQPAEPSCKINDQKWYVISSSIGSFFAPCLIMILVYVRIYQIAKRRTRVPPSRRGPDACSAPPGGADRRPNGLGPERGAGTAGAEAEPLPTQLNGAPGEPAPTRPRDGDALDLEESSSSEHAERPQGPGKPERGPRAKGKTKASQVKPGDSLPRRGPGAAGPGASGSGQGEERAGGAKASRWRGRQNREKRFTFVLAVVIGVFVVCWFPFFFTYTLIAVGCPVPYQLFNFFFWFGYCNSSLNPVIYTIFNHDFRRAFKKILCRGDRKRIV
# rat Neurokinin-1 Receptor (NK1), Tacr1 (gene 24807), sequence (P14600 whole entry, looked up): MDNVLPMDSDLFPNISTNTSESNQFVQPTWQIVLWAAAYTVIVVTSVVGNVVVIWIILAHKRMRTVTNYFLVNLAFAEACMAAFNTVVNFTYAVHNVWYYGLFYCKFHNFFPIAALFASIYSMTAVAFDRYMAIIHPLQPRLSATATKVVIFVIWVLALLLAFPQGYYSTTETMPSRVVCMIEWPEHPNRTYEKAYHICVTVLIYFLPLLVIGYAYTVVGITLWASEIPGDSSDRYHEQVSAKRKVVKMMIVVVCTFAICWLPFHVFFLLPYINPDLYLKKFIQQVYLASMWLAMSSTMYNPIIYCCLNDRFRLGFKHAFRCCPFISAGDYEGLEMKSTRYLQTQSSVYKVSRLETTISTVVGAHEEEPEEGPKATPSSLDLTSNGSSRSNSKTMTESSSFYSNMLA
# rat Corticotropin Releasing Factor Receptor (CRF), Crhr1 (gene 58959), sequence (P35353 whole entry, looked up): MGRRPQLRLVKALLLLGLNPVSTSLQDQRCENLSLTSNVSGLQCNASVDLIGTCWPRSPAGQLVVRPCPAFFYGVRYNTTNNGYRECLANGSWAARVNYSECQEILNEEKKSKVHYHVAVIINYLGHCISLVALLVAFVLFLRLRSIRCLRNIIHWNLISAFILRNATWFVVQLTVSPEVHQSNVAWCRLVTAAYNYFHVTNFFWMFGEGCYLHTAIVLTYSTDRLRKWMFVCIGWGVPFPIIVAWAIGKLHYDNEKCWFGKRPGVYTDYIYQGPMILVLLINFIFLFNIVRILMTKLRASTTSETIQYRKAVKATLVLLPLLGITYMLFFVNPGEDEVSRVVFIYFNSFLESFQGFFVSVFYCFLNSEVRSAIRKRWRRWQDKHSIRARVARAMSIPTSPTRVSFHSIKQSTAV
# Adra2b (gene 24174), sequence (P19328 whole entry, looked up): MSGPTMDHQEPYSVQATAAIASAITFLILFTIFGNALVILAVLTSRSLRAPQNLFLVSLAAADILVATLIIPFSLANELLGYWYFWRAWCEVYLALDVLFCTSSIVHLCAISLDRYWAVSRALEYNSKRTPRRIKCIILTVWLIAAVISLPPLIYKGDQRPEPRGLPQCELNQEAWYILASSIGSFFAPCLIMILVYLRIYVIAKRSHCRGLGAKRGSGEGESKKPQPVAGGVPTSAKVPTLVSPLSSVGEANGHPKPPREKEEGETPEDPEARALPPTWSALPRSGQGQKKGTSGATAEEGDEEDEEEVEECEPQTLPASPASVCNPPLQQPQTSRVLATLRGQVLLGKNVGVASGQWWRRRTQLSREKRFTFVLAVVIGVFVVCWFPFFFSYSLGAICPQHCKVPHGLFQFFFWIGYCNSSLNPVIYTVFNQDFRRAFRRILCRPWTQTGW
# human Opioid Receptor Mu (Opiate Mu), OPRM1 (gene 4988), sequence (P35372 whole entry, looked up): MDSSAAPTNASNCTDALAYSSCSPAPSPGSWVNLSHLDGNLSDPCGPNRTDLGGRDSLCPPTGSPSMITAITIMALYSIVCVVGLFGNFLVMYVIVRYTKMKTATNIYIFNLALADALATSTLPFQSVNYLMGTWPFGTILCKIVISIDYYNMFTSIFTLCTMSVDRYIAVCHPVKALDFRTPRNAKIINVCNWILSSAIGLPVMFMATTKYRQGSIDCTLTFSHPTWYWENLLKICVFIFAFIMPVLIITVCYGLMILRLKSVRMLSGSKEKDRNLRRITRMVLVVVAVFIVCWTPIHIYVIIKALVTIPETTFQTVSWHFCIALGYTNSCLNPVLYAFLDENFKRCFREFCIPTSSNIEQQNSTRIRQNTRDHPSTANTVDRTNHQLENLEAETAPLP
# rat Opioid Receptor, Non-selective Sodium (Na+) Binding, Oprm1 (gene 25601), sequence (P33535 whole entry, looked up): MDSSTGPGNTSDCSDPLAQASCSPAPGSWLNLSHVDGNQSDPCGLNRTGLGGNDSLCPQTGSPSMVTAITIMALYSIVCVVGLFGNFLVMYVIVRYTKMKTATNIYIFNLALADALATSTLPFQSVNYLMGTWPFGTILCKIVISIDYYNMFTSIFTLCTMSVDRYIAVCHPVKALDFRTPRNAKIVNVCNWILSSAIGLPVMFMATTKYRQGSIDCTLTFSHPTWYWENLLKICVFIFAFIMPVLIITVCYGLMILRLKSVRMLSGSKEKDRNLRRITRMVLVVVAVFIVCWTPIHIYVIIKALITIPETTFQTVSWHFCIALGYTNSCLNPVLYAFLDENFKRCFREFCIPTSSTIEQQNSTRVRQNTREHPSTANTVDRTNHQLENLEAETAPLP
# rat Serotonin, 5-Hydroxytryptamine Receptor (5HT), Non-Selective Binding, Htr1a (gene 24473), sequence (P19327 whole entry, looked up): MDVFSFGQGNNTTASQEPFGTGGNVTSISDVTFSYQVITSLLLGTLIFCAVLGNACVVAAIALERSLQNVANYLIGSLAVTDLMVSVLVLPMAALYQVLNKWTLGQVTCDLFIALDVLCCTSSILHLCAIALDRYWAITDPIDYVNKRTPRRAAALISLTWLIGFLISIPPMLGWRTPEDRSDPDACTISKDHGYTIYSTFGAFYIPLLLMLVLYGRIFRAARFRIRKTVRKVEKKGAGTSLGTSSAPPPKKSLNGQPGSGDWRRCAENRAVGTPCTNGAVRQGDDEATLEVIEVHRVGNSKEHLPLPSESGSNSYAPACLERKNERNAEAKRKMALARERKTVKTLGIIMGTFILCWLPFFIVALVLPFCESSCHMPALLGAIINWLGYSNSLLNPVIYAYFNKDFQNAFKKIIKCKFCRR
# rat Histamine Receptor (H3), Hrh3 (gene 85268), sequence (Q9QYN8 whole entry, looked up): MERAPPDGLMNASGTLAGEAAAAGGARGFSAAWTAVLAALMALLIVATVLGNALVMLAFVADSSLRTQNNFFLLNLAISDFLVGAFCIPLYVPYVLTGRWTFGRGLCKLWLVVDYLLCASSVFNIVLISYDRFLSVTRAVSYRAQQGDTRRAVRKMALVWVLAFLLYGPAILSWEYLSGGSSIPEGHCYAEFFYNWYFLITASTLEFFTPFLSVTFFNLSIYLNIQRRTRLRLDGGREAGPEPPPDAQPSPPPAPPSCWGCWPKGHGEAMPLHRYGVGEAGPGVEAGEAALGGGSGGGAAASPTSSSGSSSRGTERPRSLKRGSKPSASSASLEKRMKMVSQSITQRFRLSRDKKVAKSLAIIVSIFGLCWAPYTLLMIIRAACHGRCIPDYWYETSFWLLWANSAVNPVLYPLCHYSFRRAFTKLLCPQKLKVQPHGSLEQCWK
# rat Adrenergic Receptor, Beta (Adrb), Non-selective Binding, Adrb1 (gene 24925), sequence (P18090 whole entry, looked up): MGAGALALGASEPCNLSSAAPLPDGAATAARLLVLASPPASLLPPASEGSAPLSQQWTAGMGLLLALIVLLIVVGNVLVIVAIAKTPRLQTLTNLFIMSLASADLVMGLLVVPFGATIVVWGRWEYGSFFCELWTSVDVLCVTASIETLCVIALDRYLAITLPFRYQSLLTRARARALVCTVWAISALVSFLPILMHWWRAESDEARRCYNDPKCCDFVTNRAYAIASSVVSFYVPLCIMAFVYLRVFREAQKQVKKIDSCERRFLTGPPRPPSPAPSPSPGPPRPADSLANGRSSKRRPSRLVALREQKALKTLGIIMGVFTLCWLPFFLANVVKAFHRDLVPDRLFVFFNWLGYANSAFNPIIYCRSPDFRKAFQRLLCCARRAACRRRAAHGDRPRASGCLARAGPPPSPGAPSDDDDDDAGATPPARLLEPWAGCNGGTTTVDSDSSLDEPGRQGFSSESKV
compound,measurement,setting,value
CCCCC(C#N)(Cn1cncn1)c1ccc(Cl)cc1 (stereo not drawn),outcome,[1],inactive
COCC(C)N(C(=O)CCl)c1c(C)csc1C (stereo not drawn),AC50,[2],16 µM (active)
Cc1cc(C)nc(Nc2ccccc2)n1,outcome,[3],inactive
CCN(CC)C(=O)C(C)Oc1cccc2ccccc12 (stereo not drawn),AC50,[4],14.8 µM (active)
same,outcome,[5],inactive
CN/C(=N\[N+](=O)[O-])NCc1cnc(Cl)s1,AC50,[6],8.79 µM (active)
COC(=O)N(C(=O)N1CO[C@@]2(C(=O)OC)Cc3cc(Cl)ccc3C2=N1)c1ccc(OC(F)(F)F)cc1,outcome,[7],inactive
same,outcome,[8],inactive
same,outcome,[5],inactive
CS(=O)(=O)c1cc(C(F)(F)F)ccc1C(=O)c1cnoc1C1CC1,outcome,[9],inactive
COP(=O)(OC)O/C(C)=C/C(=O)N(C)C,outcome,[10],inactive
COP(=S)(OC)SCn1nnc2ccccc2c1=O,outcome,[4],inactive
CCCN(CC)CC1COC2(CCC(C(C)(C)C)CC2)O1 (stereo not drawn),AC50,[8],16.7 µM (active)
same,AC50,[11],12.2 µM (active)
same,AC50,[6],25 µM (active)
same,AC50,[2],13.8 µM (active)
CCCCC(O)(Cn1cncn1)c1ccc(Cl)cc1Cl (stereo not drawn),AC50,[4],4.96 µM (active)
CCSC(=O)N1CCCCCC1,outcome,[9],inactive
N#CN=C1SCCN1Cc1ccc(Cl)nc1,outcome,[5],inactive
same,outcome,[6],inactive
CCOc1nc(F)cc2nc(S(=O)(=O)Nc3c(Cl)cccc3Cl)nn12,outcome,[12],inactive
CC1(C)CCC(=Cc2ccc(Cl)cc2)C1(O)Cn1cncn1 (stereo not drawn),outcome,[13],inactive
N#Cc1c[nH]cc1-c1cccc2c1OC(F)(F)O2,outcome,[7],inactive
same,outcome,[8],inactive
CCNP(=S)(OC)O/C(C)=C/C(=O)OC(C)C (stereo not drawn),outcome,[14],inactive
same,outcome,[15],inactive
same,outcome,[3],inactive
COC(=O)NC(=S)Nc1ccccc1NC(=S)NC(=O)OC,outcome,[16],inactive
Cn1c(-c2ccccc2)cc(-c2ccccc2)[n+]1C,AC50,[12],5.28 µM (active)
same,AC50,[17],6.94 µM (active)
same,AC50,[10],7.91 µM (active)
same,AC50,[13],16.5 µM (active)
same,AC50,[14],9.62 µM (active)
same,AC50,[8],3.72 µM (active)
same,AC50,[6],0.891 µM (active)
same,outcome,[3],inactive
O=C(Nc1ccccc1-c1ccc(Cl)cc1)c1cccnc1Cl,outcome,[18],inactive
CC(C)=CC1C(C(=O)OCc2coc(Cc3ccccc3)c2)C1(C)C (stereo not drawn),AC50,[4],7.58 µM (active)
CNC(=O)N(C)c1nnc(C(C)(C)C)s1,outcome,[9],inactive
COc1cc(Cl)c(OC)cc1Cl,outcome,[13],inactive
Cc1ccc(N=CN(C)C=Nc2ccc(C)cc2C)c(C)c1,AC50,[12],1.5 µM (active)
same,outcome,[7],inactive
same,outcome,[10],inactive
same,AC50,[8],0.219 µM (active)
same,AC50,[6],0.779 µM (active)
Nc1c(Cl)c(Cl)nc(C(=O)O)c1Cl,outcome,[19],inactive
O=C1C2CC=CCC2C(=O)N1SC(Cl)(Cl)Cl (stereo not drawn),AC50,[4],9.7 µM (active)
same,outcome,[11],inactive
same,AC50,[20],25 µM (active)
same,outcome,[2],inactive
CS(=O)(=O)c1ccc(C(=O)C2C(=O)CCCC2=O)c([N+](=O)[O-])c1,outcome,[15],inactive
CNC(=O)Oc1cccc2ccccc12,outcome,[10],inactive
CCOP(=O)(OCC)Oc1nc(Cl)c(Cl)cc1Cl,AC50,[2],25 µM (active)
